From PubChem BioAssay AID1159580 (chemical genetic matrix, 2015)
Values joined by “and” are separate entries in the source; they are usually repeats but may differ in a detail not shown here. Equal entries are not always repeated. The whole screen tested about 5,500 compounds, of which about 2,000 (36%) were called active. Another 18% or so got no clear call; they are omitted. Cut-off read from the data, not from the text of the source: active = normalized growth mostly below about 0.91 (no sharp cut-off); inconclusive = no clear call, values can overlap the other calls; inactive = mostly above about 0.92. The list shows a part of the results.

Assay: chemical genetic growth profiling, strain panel (AID 1159580);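 note: tested at 20 µM; growth read once vehicle control cultures reached saturation at 30 °C; 1 = growth at the plate median or of vehicle wells; lower values mean less growth of the strain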
Settings: growth OD

Measured: normalized growth

Cc1cc(N)c2ccccc2[n+]1CCCCCCCCCC[n+]1c(C)cc(N)c2ccccc21
active: S. cerevisiae deletion strains, locus YJL187C, strain SWE1, hits give low values 0.066 | S. cerevisiae deletion strains, locus YJR043C, strain POL32, hits give low values 0.0703 | S. cerevisiae deletion strains, locus YJR075W, strain HOC1, hits give low values 0.0707 and 0.0679 | S. cerevisiae deletion strains, locus YKL009W, strain mrt4, hits give low values 0.107 | S. cerevisiae deletion strains, locus YKL068W, hits give low values 0.0834 | S. cerevisiae deletion strains, locus YKL085W, strain MDH1 (second series), hits give low values 0.0842 | S. cerevisiae deletion strains, locus YKL085W, strain MDH1, hits give low values 0.0842 | S. cerevisiae deletion strains, locus YKL160W, strain elf1, hits give low values 0.0728 | S. cerevisiae deletion strains, locus YKL190W, strain CNB1, hits give low values 0.0496 | S. cerevisiae deletion strains, locus YKR001C, strain vps1, hits give low values 0.0684 | S. cerevisiae deletion strains, locus YKR026C, strain gcn3, hits give low values 0.0705 | S. cerevisiae deletion strains, locus YKR091W, strain srl3, hits give low values 0.0679 | S. cerevisiae deletion strains, locus YLL001W, strain dnm1, hits give low values 0.0644 | S. cerevisiae deletion strains, locus YLL026W, hits give low values 0.0616 | S. cerevisiae deletion strains, locus YLL041C, strain sdh2, hits give low values 0.0642 | S. cerevisiae deletion strains, locus YLR027C, strain aat2, hits give low values 0.0617 | S. cerevisiae deletion strains, locus YLR039C, strain RIC1, hits give low values 0.0806 | S. cerevisiae deletion strains, locus YLR058C, strain SHM2, hits give low values 0.0484 | S. cerevisiae deletion strains, locus YLR102C, strain apc9, hits give low values 0.0687 | S. cerevisiae deletion strains, locus YLR221C, strain rsa3, hits give low values 0.0648 | S. cerevisiae deletion strains, locus YLR258W, strain gsy2, hits give low values 0.0653 | S. cerevisiae deletion strains, locus YLR262C, strain YPT6 (second series), hits give low values 0.0835 | S. cerevisiae deletion strains, locus YLR262C, strain YPT6, hits give low values 0.107 | S. cerevisiae deletion strains, locus YLR268W, strain sec22, hits give low values 0.0712 | S. cerevisiae deletion strains, locus YLR320W, strain mms22, hits give low values 0.0855 | S. cerevisiae deletion strains, locus YLR330W, strain CHS5, hits give low values 0.0547 | S. cerevisiae deletion strains, locus YLR342W, strain FKS1 (second series), hits give low values 0.0723 | S. cerevisiae deletion strains, locus YLR342W, strain FKS1, hits give low values 0.0695 | S. cerevisiae deletion strains, locus YLR357W, strain rsc2, hits give low values 0.126 | S. cerevisiae deletion strains, locus YLR370C, strain arc18, hits give low values 0.0633 | S. cerevisiae deletion strains, locus YLR371W, strain rom2, hits give low values 0.0663 | S. cerevisiae deletion strains, locus YLR384C, strain iki3, hits give low values 0.0616 | S. cerevisiae deletion strains, locus YLR418C, strain cdc73, hits give low values 0.101 | S. cerevisiae deletion strains, locus YML016C, strain PPZ1, hits give low values 0.0475 | S. cerevisiae deletion strains, locus YML032C, strain rad52, hits give low values 0.0723 | S. cerevisiae deletion strains, locus YML120C, strain ndi1, hits give low values 0.0605 | S. cerevisiae deletion strains, locus YML124C, strain tub3, hits give low values 0.0637 | S. cerevisiae deletion strains, locus YMR058W, strain fet3, hits give low values 0.0627 | S. cerevisiae deletion strains, locus YMR078C, strain ctf18, hits give low values 0.0768 | S. cerevisiae deletion strains, locus YMR125W, strain sto1, hits give low values 0.0824 | S. cerevisiae deletion strains, locus YMR129W, hits give low values 0.069 | S. cerevisiae deletion strains, locus YMR205C, strain PFK2, hits give low values 0.0906 | S. cerevisiae deletion strains, locus YMR223W, strain ubp8, hits give low values 0.0681 | S. cerevisiae deletion strains, locus YMR231W, strain pep5, hits give low values 0.0782 | S. cerevisiae deletion strains, locus YMR263W, strain SAP30, hits give low values 0.0586 | S. cerevisiae deletion strains, locus YMR307W, strain GAS1, hits give low values 0.119 and 0.0541 | S. cerevisiae deletion strains, locus YNL067W, strain RPL9B, hits give low values 0.0529 | S. cerevisiae deletion strains, locus YNL071W, strain lat1, hits give low values 0.0636 | S. cerevisiae deletion strains, locus YNL128W, strain TEP1, hits give low values 0.0667 and 0.0791 | S. cerevisiae deletion strains, locus YNL153C, strain GIM3, hits give low values 0.0526 and 0.0904 | S. cerevisiae deletion strains, locus YNL175C, strain NOP13, hits give low values 0.0762 | S. cerevisiae deletion strains, locus YNL197C, strain WHI3, hits give low values 0.0722 | S. cerevisiae deletion strains, locus YNL209W, strain ssb2, hits give low values 0.0673 | S. cerevisiae deletion strains, locus YNL224C, strain SQS1, hits give low values 0.0723 | S. cerevisiae deletion strains, locus YNL233W, strain BNI4, hits give low values 0.0625 | S. cerevisiae deletion strains, locus YNL248C, strain rpa49, hits give low values 0.0815 | S. cerevisiae deletion strains, locus YNL250W, strain rad50, hits give low values 0.136 | S. cerevisiae deletion strains, locus YNL271C, strain bni1, hits give low values 0.0837 | S. cerevisiae deletion strains, locus YNL298W, strain CLA4, hits give low values 0.0752 | S. cerevisiae deletion strains, locus YNL307C, strain MCK1, hits give low values 0.0714 | S. cerevisiae deletion strains, locus YNL322C, strain KRE1 (second series), hits give low values 0.0698 | S. cerevisiae deletion strains, locus YNL322C, strain KRE1, hits give low values 0.0558 | S. cerevisiae deletion strains, locus YNR049C, strain mso1, hits give low values 0.0605 | S. cerevisiae deletion strains, locus YNR052C, strain pop2, hits give low values 0.0672 | S. cerevisiae deletion strains, locus YOL006C, strain TOP1, hits give low values 0.11 | S. cerevisiae deletion strains, locus YOL147C, strain pex11, hits give low values 0.0611 | S. cerevisiae deletion strains, locus YOR001W, strain rrp6, hits give low values 0.0775 | S. cerevisiae deletion strains, locus YOR061W, strain CKA2, hits give low values 0.0489 | S. cerevisiae deletion strains, locus YOR069W, strain VPS5, hits give low values 0.0494 | S. cerevisiae deletion strains, locus YOR070C, strain gyp1, hits give low values 0.0633 | S. cerevisiae deletion strains, locus YOR080W, strain dia2, hits give low values 0.0687 | S. cerevisiae deletion strains, locus YOR083W, strain WHI5 (second series), hits give low values 0.081 | S. cerevisiae deletion strains, locus YOR083W, strain WHI5, hits give low values 0.0703 | S. cerevisiae deletion strains, locus YOR106W, strain vam3, hits give low values 0.065 | S. cerevisiae deletion strains, locus YOR136W, strain idh2, hits give low values 0.0784 | S. cerevisiae deletion strains, locus YOR144C, strain elg1, hits give low values 0.0641 | S. cerevisiae deletion strains, locus YOR184W, strain ser1, hits give low values 0.0725 | S. cerevisiae deletion strains, locus YOR265W, strain rbl2, hits give low values 0.0616 | S. cerevisiae deletion strains, locus YOR270C, strain vph1, hits give low values 0.0961 | S. cerevisiae deletion strains, locus YOR290C, strain snf2, hits give low values 0.0714 | S. cerevisiae deletion strains, locus YOR316C, strain cot1, hits give low values 0.066 | S. cerevisiae deletion strains, locus YPL051W, strain arl3, hits give low values 0.0687 | S. cerevisiae deletion strains, locus YPL055C, strain LGE1, hits give low values 0.0706 and 0.0896 | S. cerevisiae deletion strains, locus YPL078C, strain atp4, hits give low values 0.0678 | S. cerevisiae deletion strains, locus YPL106C, strain sse1, hits give low values 0.111 | S. cerevisiae deletion strains, locus YPL240C, strain hsp82, hits give low values 0.0603 | S. cerevisiae deletion strains, locus YPL241C, strain CIN2, hits give low values 0.0524 and 0.0485 | S. cerevisiae deletion strains, locus YPR119W, strain clb2, hits give low values 0.0709 | S. cerevisiae deletion strains, locus YPR141C, strain kar3, hits give low values 0.0821 | S. cerevisiae deletion strains, locus YPR163C, strain tif3, hits give low values 0.0791 | S. cerevisiae deletion strains, locus YPR167C, strain met16, hits give low values 0.0671 | S. cerevisiae deletion strains, strain wtn01, hits give low values 0.0664 | S. cerevisiae strains, strain wild type, hits give low values 0.0519
